Bioassay records as filed in PubChem.
Rows were chosen to be rich in hits. Some 2.4% of all compounds tested hit in one or more screens of this group.
MLLE-PAM2 inh – inhibitors of microRNA-mediated deadenylation, human PABP1 MLLE binding | AID 588489 | GST-MLLE / FITC-PAM2 fluorescence polarization | 0.36% of 360,000 active | inhibition, % at 20 µM; in the data active = inhibition above about 35%, passing the limit was not always enough;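 also: plate controls were DMSO wells with GST-MLLE for no effect and wells lacking GST-MLLE protein for full effect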
Target sequence (P11940 whole entry, looked up): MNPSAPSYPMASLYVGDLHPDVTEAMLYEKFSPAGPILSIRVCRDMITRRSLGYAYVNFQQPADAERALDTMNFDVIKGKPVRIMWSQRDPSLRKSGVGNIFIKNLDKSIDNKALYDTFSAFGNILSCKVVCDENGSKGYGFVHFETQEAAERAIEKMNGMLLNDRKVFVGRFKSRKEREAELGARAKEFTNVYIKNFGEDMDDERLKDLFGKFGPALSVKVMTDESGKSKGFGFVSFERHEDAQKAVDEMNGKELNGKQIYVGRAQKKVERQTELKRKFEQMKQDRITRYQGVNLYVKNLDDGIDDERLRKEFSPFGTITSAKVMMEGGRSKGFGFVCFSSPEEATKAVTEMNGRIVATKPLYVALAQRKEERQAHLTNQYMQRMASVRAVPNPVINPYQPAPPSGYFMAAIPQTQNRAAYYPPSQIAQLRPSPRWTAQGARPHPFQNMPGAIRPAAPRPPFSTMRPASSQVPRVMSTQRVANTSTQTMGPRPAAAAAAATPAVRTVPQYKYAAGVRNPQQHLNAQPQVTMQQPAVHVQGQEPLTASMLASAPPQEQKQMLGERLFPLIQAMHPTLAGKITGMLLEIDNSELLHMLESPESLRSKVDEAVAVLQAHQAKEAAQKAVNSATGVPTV
PERK inh – inhibitors of human PERK kinase; 0.17% of 220,000 active; inhibition, % at 5.6 µM; AID 1416; CHO PERK-DD fusion, SEAP luminescence translation reporter;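 active = inhibition above the mean inhibition of all tested compounds plus 3 SD, set separately per screening campaign, cut at about 2.9% in these data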;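 also: PERK kinase domain activated by AP20187 dimerizer at 100 nM; 0% = DMSO with dimerizer and 100% = rapamycin at 8.4 µM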
eIF4H inh – inhibitors of RNA binding by human eIF4H; Q15056; eIF4H fluorescence polarization binding assay; inhibition, % at 35 µM; 0.94% of 290,000 active;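 also: calls also rest on retests at 20 µM and on dose response follow-up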
PfM18AAP inh – PfM18AAP enzyme inhibition; AID 1822; 1.2% of 290,000 active; recombinant PfM18AAP, H-Glu-NHMec fluorogenic cleavage; inhibition, % at 7.35 µM;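 active = inhibition above the campaign mean inhibition over all tested compounds plus 3 SD, cut at about 28% in these data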;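 also: 0% = plate median of test compound wells and 100% = 2 mM ZnCl2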
PABP polyA inh – PABP-poly(A) binding inhibition | PABP-poly(A) RNA binding, fluorescence polarization | inhibition, % at 35 µM | 1% of 290,000 active | AID 2014;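 also: calls also rest on retests at 20 µM and on dose response follow-up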
eIF4E 4G PPI – eIF4E/eIF4G interaction inhibition in translation initiation | P63073+Q04637 | TR-FRET eIF4E-eIF4GI(517-606) binding, 2 h | inhibition, % at 21.7 µM | 0.37% of 220,000 active | AID 782;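 active = inhibition above about 30%, limit read from the data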;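 also: 0% = full FRET control wells and 100% = background wells lacking eIF4GI fragment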
Numbers without * were called inactive; i = inactive; ? = inconclusive; / = no result given. Unless noted, no rule for the calls is given here.

SMILES | MLLE-PAM2 inh | PERK inh | eIF4H inh | PfM18AAP inh | PABP polyA inh | eIF4E 4G PPI
O=[n+]1c2c(n([O-])c3cc(F)c(F)cc31)CCCC2 | 16 | 0 | 66* | 19 | 33 | 10
CCc1cccc(CC)c1NC(=O)CSc1nnc(CCC(=O)O)c(=O)[nH]1 | 39* | 1 | -10 | 9 | -7 | -4
COc1ccc(S(=O)(=O)Nc2nc3c(s2)C(=O)CC(C)(C)C3)cc1 | -7 | / | -3 | 2 | 9 | /
O=C(NC1=NCCS1)c1csc2ccccc12 | 36* | 1 | -4 | 14 | -8 | 8
O=C(COC(=O)/C=C/c1ccco1)NCc1ccco1 | 0 | 1 | 86* | 2 | -3 | 24
COC(=O)c1ccc2c(c1)NC(=O)c1ccccc1S2 | 1 | / | -2 | 4 | -4 | /
COc1ccc(/C=C/c2n[nH]c(=O)c(C#N)c2C)cc1 | -15 | / | 6 | -7 | 8 | /
Cc1cc(C)cc(CC(=O)N2CCC2(C)C(=O)NS(=O)(=O)c2cccc(F)c2)c1 (stereo unspecified) | 4 | / | / | / | / | /
CC1(C)CC(=O)C=C(c2cccc(OC(=O)c3ccc(-c4ccccc4)cc3)c2)C1=O | 9 | / | / | / | / | /
COc1ccc(C(=O)Cn2nnc(-c3ccccc3NC(=O)C3CCCCC3)n2)cc1 | -40 | 0 | 23 | 3 | 62* | -8
CCN(CC)S(=O)(=O)c1cccc(-c2nnc(SCC(=O)c3cc(C)n(C4CC4)c3C)o2)c1 | -113 | / | 70* | / | 86* | /
Cc1ccccc1-n1c(C)cc(/C=C(\C#N)C(=O)NCC2CCCO2)c1C (stereo unspecified) | 4 | 0 | 88* | 3 | 2.3* | 12
COc1cccc(-c2c(C(=O)N/N=C/c3ccoc3)nnn2-c2nonc2N)c1 | 1 | / | 0 | 4 | 11 | /
CCCCN(C(=O)c1cccc(S(=O)(=O)N2CCOCC2)c1)c1c(N)n(CCC)c(=O)[nH]c1=O | -4 | 1 | 13 | 0 | 52* | 0
Cc1cc(O)c(C=Nc2ccc(N3CCOCC3)cc2)c(C)c1Cl | -48 | / | 58 | -28 | 91* | /
CCc1ccc(NC(=O)CN(C(=O)N2CCN(CC)CC2)S(=O)(=O)c2ccc(C)cc2)cc1 | -7 | / | / | / | / | /
COC(=O)c1c(C)[nH]c(C(=O)N2CCN(c3ccc(OC)cc3)CC2)c1C | / | 0 | ? | 0 | 62* | 6
O=C(Oc1ccc(=O)n(-c2ccccc2)n1)c1cccc(Cl)c1 | 11 | 1 | 4 | 0 | 4 | 33*
Cc1ccc(C(=O)N2[C@@H]3CN(C)C(=O)[C@@]2(C)[C@H]2C(=O)N(C)C(=O)[C@@H]32)cc1 | 0 | / | / | / | / | /
N=C1/C(=C\c2ccc(-c3ccc(C(=O)O)cc3)o2)C(=O)N=C2SC=C(c3ccccc3)N12 | -109 | 1 | 70* | 15 | 46 | 65*
COc1cc(OC)c(/C=N/NC(=O)c2ccc(NC(C)=O)cc2)cc1Br | -13 | 0 | 46 | -4 | -2 | 42*
Nc1ccc(C(=O)N/N=C/c2cn(Cc3ccc(F)cc3)c3ccccc23)cc1 | 5 | / | -1 | -15 | 4 | /
Cc1ccc(/C=N/Nc2ccc3ccccc3n2)o1 | -32 | 0 | 20 | 14 | -9 | -4
Cc1ccc(NC(=O)c2cc3ccccc3o2)cc1S(=O)(=O)N(C)C | -3 | 0 | -6 | 0 | -3 | -2
COc1cc(/C=N/NC(=O)c2cc(-c3ccco3)nc3ccccc23)cc(OC)c1O | -11 | 0 | ? | 12 | ? | 14
SMILES | MLLE-PAM2 inh | PERK inh | eIF4H inh | PfM18AAP inh | PABP polyA inh | eIF4E 4G PPI
CC(C)N1CCN(c2ccc(S(=O)(=O)N3CCOCC3)cn2)CC1 | 14 | / | -16 | -9 | 2 | /
CC(C)(C)c1nnc(N/N=C/c2cc(Br)ccc2O)n(N)c1=O | -2 | 0 | 17 | 44* | 0 | 0
COc1ccccc1NC(=O)CCc1nc2ccccc2s1 | 6 | 0 | 1 | -8 | -1 | -2
C[C@](N)(Cc1ccc(O)c(O)c1)C(=O)O | -12 | 1 | 96 | 65* | 2 | 8
O=S(=O)(c1ccccc1)N1CCCC1c1cccs1 (stereo unspecified) | 13 | 0 | 2 | 4 | 1 | 97*
Oc1ccc(C2C[C@H]3CC[C@@H]2C3)cc1O (stereo partly specified) | 32 | / | 2 | 83* | 10 | /
CC[n+]1cc(-c2ccccc2)nc(N2CCOCC2)n1 | -113 | 0 | -3 | -11 | 68* | 30
O=C(Nc1nc(-c2ccco2)c(-c2ccco2)s1)C1CC(=O)N(c2ccc3c(c2)OCCO3)C1 (stereo unspecified) | -29 | 1 | 84* | 15 | 88* | -17
Cc1ccc2c(c1)S/C(=C/c1ccc[n+](C)c1)N2CCO | -119 | 1 | 2 | 11 | -5 | 1
COc1ccc(-c2nc3n(c(=O)c2C#N)CCS3)cc1 | -64 | 0 | 3 | 1 | -5 | 2
CC(C)(C)OC(=O)N1CCCC1C(=O)NCCc1ccccc1 (stereo unspecified) | -152 | 0 | 6 | -9 | 52* | 5
Cc1ccccc1Cn1ccc(NC(=O)c2cc3ncc(Br)cn3n2)n1 | -2 | 1 | 53* | -2 | -11 | 14
NC(=S)N=Nc1ccc(NN=C(N)N)cc1 | 3 | / | 7 | 67* | 9 | /
O=C(Nc1ccc(S(=O)(=O)Nc2nccs2)cc1)c1ccncc1 | 8 | / | / | / | / | /
CCN(CC)CCCNC(=O)c1nn2c(C(F)(F)F)cc(-c3ccccc3)nc2c1Cl | -2 | / | -1 | 2 | 0 | /
CC(=O)Nc1cc2c(cc1Br)-c1ccccc1C2 | 3 | / | / | / | / | /
N#C/C(=C\c1ccccc1[N+](=O)[O-])C(=O)NCc1ccccc1 | 57* | 1 | 69* | -4 | 41* | 5
Cc1ccsc1C=Nc1ccc(O)cc1 | 22 | 1 | 51* | 12 | 28 | 11
Cc1ccc(C2C(C#N)=C(N)SC(N)=C2C#N)cc1 | i | -1 | ? | 42* | ? | -11
CC(C)C(=O)N(c1cc2sc(=O)oc2c2ccccc12)S(=O)(=O)c1cccs1 | 18 | 0 | -2 | -37 | 0 | 2
CCc1nc2ccccc2[nH]c1=O | 9 | 2 | -9 | 0 | 1 | 6
CC(C)NC(=O)C1CCN(Cc2cccc(Oc3ccccc3)c2)CC1 | 21 | / | 90* | 11 | 69* | /
O=C(Nc1nnc([C@@H]2C[C@H](O)[C@@H](CO)O2)s1)NC1CCCCC1 | 3 | / | / | / | / | /
Cc1ccc(NC(=S)N2CCC(c3ccc(C)cc3)C2)cc1 (stereo unspecified) | -12 | 2 | -7 | 39* | -8 | -1
CN(C(=S)NC(=O)c1ccccc1)c1c(N)n(Cc2ccccc2)c(=O)[nH]c1=O | 40* | 0 | -8 | -11 | -1 | -11
O=C(COC(=O)c1ccccn1)NCCCc1ccccc1 | -11 | 1 | -3 | -7 | 0 | -1
CC(=O)Oc1ccc(-c2csnn2)cc1 | -1 | 0 | -8 | 3 | -7 | -3
CCOC(=O)c1cnn(Cc2ccccc2)c1N | 3 | 1 | -2 | -1 | 9 | 1
